According to PubChem BioAssay AID1053122 (Broad Institute, 2014):
Measured potencies and affinities stand elsewhere. Activity calls are given as the source filed them.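 The calls were made as follows: active = CTGF level falls with dose and the fitted half-maximal dose is at most twice the top valid dose; inconclusive = flat fit with 30 to 70% drop, or a poor fit; inactive = the rest.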

Test: YAP1 pathway inhibition via CTGF transcript levels, dose response, cell-based, DLD1 colon cancer, RT-qPCR, cherry-pick (AID 1053122)
Details: DLD1 CTGF mRNA (YAP1 pathway), 24 h; series mostly up to 26 µM
For `COc1cccc(-c2ccc([C@@H]3[C@@H](CO)N4CCCCN(C(=O)Cc5ccncc5)C[C@H]34)cc2)c1`, the outcome was “inactive”. With `O=C(Cc1ccncc1)N1CCCCN2[C@H](CO)[C@@H](c3ccc(C#Cc4ccccc4F)cc3)[C@H]2C1` the outcome was “inactive”. In the case of `COc1cccc(-c2ccc([C@@H]3[C@H]4CN(C(=O)Cc5ccncc5)CCCCN4[C@H]3CO)cc2)c1`, the outcome is reported as “inactive”. With `COc1cccc(-c2ccc([C@H]3[C@@H](CO)N4CCCCN(C(=O)Cc5ccncc5)C[C@H]34)cc2)c1` the outcome was “inactive”. For `COc1cccc(-c2ccc([C@H]3[C@H](CO)N4CCCCN(C(=O)Cc5ccncc5)C[C@@H]34)cc2)c1`, the outcome was “inactive”. With `O=C(Cc1ccncc1)N1CCCCN2[C@H](CO)[C@@H](c3ccc(C#Cc4ccccc4F)cc3)[C@@H]2C1` the outcome was “inactive”. In the case of `COc1cccc(-c2ccc([C@H]3[C@@H](CO)N4CCCCN(C(=O)Cc5ccncc5)C[C@@H]34)cc2)c1`, the outcome is reported as “inactive”. In the case of `COc1cccc(-c2ccc([C@@H]3[C@@H](CO)N4CCCCN(C(=O)Cc5ccncc5)C[C@@H]34)cc2)c1`, the outcome is reported as “inactive”. In the case of `O=C(Cc1ccncc1)N1CCCCN2[C@@H](CO)[C@@H](c3ccc(C#Cc4ccccc4F)cc3)[C@@H]2C1`, the outcome is reported as “inactive”. In the case of `COc1cccc(-c2ccc([C@@H]3[C@H](CO)N4CCCCN(C(=O)Cc5ccncc5)C[C@@H]34)cc2)c1`, the outcome is reported as “inactive”. In the case of `O=C(Cc1ccncc1)N1CCCCN2[C@H](CO)[C@H](c3ccc(C#Cc4ccccc4F)cc3)[C@H]2C1`, the outcome is reported as “inactive”. In the case of `O=C(Cc1ccncc1)N1CCCCN2[C@H](C1)[C@@H](c1ccc(C#Cc3ccccc3F)cc1)[C@@H]2CO`, the outcome is reported as “inactive”.
